These results are taken from PubChem BioAssay AID1822 (The Scripps Research Institute Molecular Screening Center, 2009).

Screen size: about 290,000 compounds; about 3,500 (1.2%) were called active. For the sample, actives were picked, then their nearest neighbours and some compounds at random. Unmarked numbers belong to inactive results.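 The calls were made as follows: active = inhibition above the campaign mean inhibition over all tested compounds plus 3 SD (cut at about 28% in these data); inactive = the rest.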

As a reminder, the inhibition is the drop in the measured response relative to a control, in per cent.

The test system of this assay is M18 aspartyl aminopeptidase (Plasmodium falciparum 3D7). Kind of assay: PfM18AAP inhibitors, malaria aminopeptidase, primary screen, biochemical, QFRET, recombinant enzyme (AID 1822).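 Also: 0% = plate median of test compound wells and 100% = 2 mM ZnCl2.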 The settings on record: H-Glu-NHMec fluorogenic cleavage, at 7.35 µM, active compounds read high.
Consider `COC(=O)c1ccc(NC(=O)CSc2nc(N)c(NC(=O)c3ccc(Br)o3)c(=O)[nH]2)cc1`, for which the inhibition is 0.86%.
Regarding `Nc1nc(SCC(=O)Nc2cc(C(F)(F)F)ccc2Cl)[nH]c(=O)c1NC(=O)c1ccco1`, the inhibition is 30.4% (active).
The value for `CC(C)CCN(C(=O)c1csnn1)C(C(=O)NC1CCCC1)c1ccccc1` (stereo unspecified) was 5.8%; that for `COc1ccc(N/C=C(\C2OC(=O)c3ccccc32)[N+](=O)[O-])cc1` (stereo unspecified) was 38.8% (active).
The figure for `Cc1cc(=O)n2nc(N3CCCC(C(=O)NCc4cccc(Cl)c4)C3)sc2n1` (stereo unspecified) is 0.59%.
Regarding `CCOc1ccc(/C=N\NC(=O)c2c(C)nc3cc(C)ccn23)cc1`, the inhibition is -0.74%.
With `Cc1[nH]n(-c2ccccc2)c(=O)c1/C=N/NC(=O)c1ccoc1C`, the inhibition is -3.48%.
The figure for `CCc1ccc(Nc2nnc(SCC(=O)c3ccc4c(c3)NC(=O)CO4)s2)cc1` is 3.56%; for `Cc1cc(-c2ccc(/C=N/n3cnnc3)o2)c([N+](=O)[O-])cc1C` it is 44.5% (active).
The value for `O=C(CO/N=C/c1ccccc1OC(F)F)NC1CCCC1` was 3.38%.
The value for `O=C(Nc1ccncc1)c1ccc([N+](=O)[O-])cc1Cl` was 8.21%.
As for `O=C(NC1CCCC1)C(c1ccc(Cl)cc1)N(C(=O)c1csnn1)C1CC1` (stereo unspecified), the inhibition is -2%.
The value for `CCC(C)NC(=O)C1c2ccccc2Oc2ccccc21` (stereo unspecified) was -7.47%; that for `Oc1ccc(-c2onc3ccc(Cl)cc23)cc1` was 1.68%; that for `O=C(C[n+]1ccc2c(c1)nnn2-c1ccccc1)c1ccc(Cl)cc1` was 0%.
The value for `Clc1cc(-c2ccc(/C=N/n3cnnc3)o2)ccc1Br` was -0.09%; that for `c1ccc2c(c1)OCC(c1nn3cnnc3s1)O2` (stereo unspecified) was 55.2% (active); that for `COC(=O)c1ccc(CN2C(=O)NC(c3ccccc3)(c3ccccc3)C2=O)o1` was 0.97%.
The value for `CCC(C)(C)NC(=O)C(c1ccc(O)cc1)N(Cc1ccco1)C(=O)CCC(=O)Nc1ccccn1` (stereo unspecified) was -14.9%.
On to `Cc1ccc(OCC(=O)Nc2ccc(C(=O)O)cc2NC(=O)COc2ccc(C)c(C)c2)cc1C`, for which the inhibition was 0.26%.
The value for `Cc1ccc(S(=O)(=O)N/N=C\c2cc3c(cc2[N+](=O)[O-])OCO3)cc1` was 51.5% (active).
The figure for `Oc1ccccc1N1CCN(C(=S)NCc2ccccc2)CC1` is 9.57%; for `Cc1ccccc1N1CCN(CC(=O)NCc2ccc(Cl)cc2)CC1` it is 4.87%.
For `O=C(O)c1cccc(N2C(=O)Nc3ccccc3N2O)c1`, the inhibition is -0.41%.
As for `COC(=O)[C@@H]1CCCN1C(=O)c1cc(COc2cccc3cccnc23)on1`, the inhibition was 3.55%.
Take `Cc1cc(NS(=O)(=O)c2ccc(NC(=O)C(C)Oc3cccc(C)c3C)cc2)nc(C)n1` (stereo unspecified): the inhibition was 1.85%.
The value for `Oc1c(C(c2cccs2)N2CCN(c3ccc(F)cc3)CC2)sc2ncnn12` (stereo unspecified) was 16.4%; that for `c1cnc(N2CCN(c3ccc4ccccc4n3)CC2)nc1` was -7.11%; that for `CC(=O)c1c(-c2ccccc2)c2ccccc2[nH]c1=O` was -2.54%.
The figure for `O=C(N/N=C/c1ccco1)c1ccc(C(=O)N/N=C/c2ccco2)o1` is 6.04%; for `C=CCOc1ccccc1NC(=O)CN1C(=O)CNC1=O` it is -12.8%.
The value for `Cn1cncc1COC(=O)c1ccc(Cl)cc1` was -13.9%; that for `Cn1c2ccc(F)cc2c2nnc(NN)nc21` was 30.3% (active).
Turning to `O=C(CCN1C(=O)/C(=C/c2cccs2)SC1=S)NNC(=O)c1cccc(O)c1`, the inhibition is -2.41%.
The figure for `N#Cc1ccc(C(c2nnnn2CCc2ccccc2)N2CCCCCC2)cc1` (stereo unspecified) is -9.05%.
The figure for `N#CCC(=O)N/N=C/c1ccc(SCC(=O)Nc2ccccc2)o1` is 34.6% (active).
On to `CC1=NN(c2ccc(Cl)c(C(=O)O)c2)C(=O)/C1=C/c1ccc(-c2ccccc2[N+](=O)[O-])o1`, for which the inhibition was 3.82%.
`CC(=O)Oc1ccccc1C(=O)Nc1ncc([N+](=O)[O-])s1`: the inhibition is 35.7% (active).
The figure for `Cc1cc(NC(=O)CCC(=O)N(CC(=O)NCC2CCCO2)c2ccccc2)no1` (stereo unspecified) is -2.56%; for `COc1ccc(C)cc1Nc1nc(C)nc2c1oc1ccccc12` it is 2.6%.
The figure for `Cn1c(=O)c([N+](=O)[O-])c(Oc2ccccc2)c2ccccc21` is 24%.
As for `O=C(N/N=C/c1c[nH]c2ccccc12)c1cc2ccccc2o1`, the inhibition was -7.84%.
The value for `CCc1cc(=O)oc2c(C)c(OCC(=O)NCCN3CCOCC3)ccc12` was -0.48%.
The figure for `O=C1CC(c2ccccc2)=NN1c1ccc([N+](=O)[O-])cc1` is 0.8%.
The figure for `Oc1ccc(N=Cc2sc3ccccc3c2Cl)cc1` is 21.1%.
Take `Cc1nc2nc[nH]n2c(=O)c1C/C=C/c1ccccc1`: the inhibition is 41.7% (active).
As to `CSc1ccc(S(=O)(=O)N2CCC(C(=O)NCCc3ccccc3)CC2)cc1`, the inhibition is 0.01%.
The figure for `CCS(=O)(=O)c1cc([N+](=O)[O-])c(Sc2ccccc2N)s1` is 38.9% (active).
The figure for `Cc1cc(C)nc(Nc2cc([N+](=O)[O-])ccc2C)n1` is -2.82%; for `O=C(NC(=S)N1CCCCC1c1cccnc1)c1ccccc1` (stereo unspecified) it is 4.53%; for `Cc1csc(NC(=O)Nc2ccccc2[N+](=O)[O-])n1` it is 9.93%.
The figure for `Oc1c(Br)cccc1/C=N/Nc1c(F)c(F)c(F)c(F)c1F` is -1.11%.
Consider `COc1cccc2sc(Nc3nc(C)c(C(C)=O)s3)nc12`, for which the inhibition is 7.92%.
The value for `COc1ccc(C(=O)NCc2nnc(SCC(=O)NC3=NCCS3)n2C)cc1` was -2.4%; that for `Fc1cc(F)c2nc(Nc3nc4c(F)cccc4s3)sc2c1` was -6.75%; that for `c1ccc2sc(NN=C3CCCC3)nc2c1` was 43.7% (active).
In the case of `CC(=O)c1ccc(NC(=O)CCNS(=O)(=O)c2cc(Br)cnc2N)cc1`, the inhibition was -3.06%.
The figure for `NNc1nc2c(Cl)cccc2s1` is 28.1% (active); for `CSc1nnc(NC(=O)c2nc(S(=O)(=O)Cc3ccc(C)cc3)ncc2Cl)s1` it is -15.5%; for `CCOCCCNC(=O)c1ccc(CS(=O)(=O)c2cccc(C(F)(F)F)c2)o1` it is 78.5% (active).
On to `CC(=O)N1c2ccc(S(=O)(=O)N3CCC(C(=O)NC4CCCCC4C)CC3)cc2CC1C` (stereo unspecified), for which the inhibition was 17.8%.
The figure for `Oc1ccc(Cl)cc1/C=N/c1nc2ccccc2[nH]1` is 0.82%; for `N#Cc1cccc(CN2CCC(=O)N([C@H](CO)c3ccccc3)CC2)c1` it is -11.8%.
The value for `COc1ccc(S(=O)(=O)Nc2ccc(S(=O)(=O)N3CCCCC3)cc2)cc1OC` was 4.79%; that for `Cc1ccc(OCc2n[nH]c(=S)n2-c2ccc(C)cc2)cc1` was 14.1%; that for `O=C(NC(=S)Nc1ccc(S(=O)(=O)N2CCOCC2)cc1)c1ccccc1[N+](=O)[O-]` was 2.44%.
The figure for `CCOC(=O)c1cccc(NC(=O)CN2C(=O)C3CC=CCC3C2=O)c1` (stereo unspecified) is 0.39%; for `COc1cc(COCC(O)CN2CCN(Cc3ccc4c(c3)OCO4)CC2)cc(OC)c1OC` (stereo unspecified) it is 1.06%; for `O=C(Oc1ccccc1C(=S)N1CCCCC1)c1cc([N+](=O)[O-])cc([N+](=O)[O-])c1` it is 13.9%.
With `NC(=O)c1c(NC(=O)c2ccccc2)sc2c1CCCC2`, the inhibition is 1.26%.
The value for `Cc1nc2ccc(S(=O)(=O)NCC(=O)O)cc2s1` was 51.8% (active).
The figure for `COC(=O)c1cc(NS(=O)(=O)c2ccc3c(c2)c(=O)n(C)c(=O)n3C)cc(C(=O)OC)c1` is 7.75%; for `Cc1cc(C)c(S(=O)(=O)Nc2c(C)n(C)n(-c3ccccc3)c2=O)cc1[N+](=O)[O-]` it is 1.79%.
The figure for `CCOc1ccc(/C=N/NC(=O)CSc2ccccn2)cc1O` is -7.37%.
For the compound `Cc1ccc(C)c(NC(=O)NNC(=O)c2ccc3ccccc3c2O)c1`, the inhibition was 41% (active).
The figure for `CCN(CC)c1ccc(/C=N/NC(=O)c2cnccn2)c(O)c1` is 9.64%; for `C=CCSc1nc2c(c(=O)[nH]c(=O)n2C)n1Cc1ccccc1` it is -7.79%; for `CC(=O)C(C)n1cnc2scc(-c3ccc(C)cc3)c2c1=O` (stereo unspecified) it is 0.85%.
Regarding `Cc1ccc2nc(-c3ccncc3)cc(C(=O)Nc3ccncc3)c2c1`, the inhibition was 1.48%.
With `Cc1ccc(C(=O)NC(=S)NCCN2CCOCC2)cc1`, the inhibition was -7.16%.
The figure for `CCc1ccc(C(CNc2nc(C(F)(F)F)nc3ccccc23)N(C)C)cc1` (stereo unspecified) is 2.51%.
As for `O=C(Nn1cnnc1)c1cc(Cl)ccc1Cl`, the inhibition was 54.6% (active).
The figure for `OCCn1c(-c2ccccc2)csc1=Nc1ccccc1` is 44.3% (active).
The figure for `CCn1nc(C)c(CNC(=O)C2CCC(=O)N(Cc3cccc(F)c3)C2)c1C` (stereo unspecified) is -1.99%.
The figure for `Cc1ccc(N(C(=O)c2snc(C(N)=O)c2N)C(C(=O)NCC2CCCO2)c2c[nH]c3ccccc23)cc1` (stereo unspecified) is 2.71%; for `CN(C)S(=O)(=O)c1ccc(N2CCCC2)c(C(=O)Nc2cccc(F)c2)c1` it is -1.31%.
For `CC1=CC(C)(C)N(C(=O)CSc2nnc(-c3ccccc3)o2)c2ccc(C)cc21`, the inhibition is 1.48%.
The value for `Oc1ccc(/C=N/Nc2ccc(C(F)(F)F)cn2)cc1O` was 34.4% (active).
The value for `CCOc1ccc(C2C(C#N)=C(N)N(N(C)C)C3=C2C(=O)CCC3)cc1` (stereo unspecified) was 8.27%; that for `N=c1c2c3c(sc2ncn1N)CCCC3` was 2.91%.
The figure for `Cc1nc(Cl)cc(N/N=C/c2ccccc2)n1` is 1.31%.
As to `S=C(NCCCc1ccccc1)Nc1ccc(Br)cc1`, the inhibition is -6.24%.
In the case of `CCOc1ccc(CCNC(=O)CCc2nnc3ccc(N4CCCC4)nn23)cc1OCC`, the inhibition was -5.76%.
The figure for `CCOc1ccccc1/C=N/Nc1nc2ccccc2o1` is 2.76%; for `COc1ccc(OCc2nnc3n2N=C(c2ccccc2)C(CC(=O)O)S3)cc1` (stereo unspecified) it is 33.1% (active).
The value for `COc1ccccc1Cc1nc(-c2ccc(C)cc2)no1` was 0.56%.
